Our source for the inhibition values is PubChem BioAssay AID1220 (Sanford-Burnham Center for Chemical Genomics, 2008).

Hit rate of the full screen: of about 190,000 compounds, about 1,300 (0.68%) were called active. The sample as a whole holds a higher share of actives than the screen did. A number with no mark means an inactive call. No stated cut-off is given here; in the data, active means inhibition above about 50%; inactive means the rest.

Chain of Mannose-6-phosphate isomerase (Homo sapiens) (P34949 whole entry, looked up): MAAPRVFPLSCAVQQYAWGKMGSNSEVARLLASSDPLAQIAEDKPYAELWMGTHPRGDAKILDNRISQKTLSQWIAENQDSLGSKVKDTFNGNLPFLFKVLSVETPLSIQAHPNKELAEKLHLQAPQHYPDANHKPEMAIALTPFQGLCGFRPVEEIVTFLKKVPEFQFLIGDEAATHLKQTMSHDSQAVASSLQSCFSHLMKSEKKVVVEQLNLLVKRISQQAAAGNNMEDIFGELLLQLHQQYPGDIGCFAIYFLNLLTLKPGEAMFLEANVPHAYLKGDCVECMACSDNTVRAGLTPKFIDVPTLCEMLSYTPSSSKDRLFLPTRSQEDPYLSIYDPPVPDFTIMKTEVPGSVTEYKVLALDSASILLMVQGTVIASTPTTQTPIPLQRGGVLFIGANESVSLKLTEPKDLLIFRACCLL

This experiment addresses Mannose-6-phosphate isomerase (Homo sapiens) (UniProt P34949). Briefly: human PMI inhibitors, high substrate, primary screen, biochemical, fluorescence intensity, high mannose 6-phosphate (AID 1220). The note with it: recombinant PMI enzyme, coupled fluorescence intensity; at 20 µM; active compounds read high.
For `Cc1ccc(CSC2=NCCN2C(=O)C2CC2)cc1`, the inhibition is -1.1%. Take `O=C(CCCCCn1c(=O)[nH]c2ccccc2c1=O)N1CCN(Cc2ccc3c(c2)OCO3)CC1`: the inhibition was -4%.

Regarding `CCN(CC)c1ccc(C=Nc2ccc(N(C)C)cc2)c(O)c1`, the inhibition is 28.1%.

On to `COC(=O)c1c(-c2ccco2)csc1NC(=O)C1CC=CCC1C(=O)O` (stereo unspecified), for which the inhibition is 59% (active). In the case of `CC[n+]1ccc(C[n+]2ccccc2)c2ccccc21`, the inhibition was 97.1% (active).

With `Cn1ccnc1C(O)c1ccccc1` (stereo unspecified), the inhibition is 15.2%. As to `CCOC(=O)N1CCN(c2cc(NCCC(=O)O)c3c4c(onc24)-c2ccccc2C3=O)CC1`, the inhibition was -2.8%. Take `C=CCn1c(SCC(=O)c2ccc(NS(=O)(=O)c3ccccc3)cc2)nnc1-c1cccs1`: the inhibition is -16%. The value for `CCOC(=O)c1ccc(NC(=O)Nc2ccc3c4c(cccc24)C(=O)N3CC)cc1` was 53.1% (active); that for `CC(C)c1ccc(C2=C(O)c3ccccc3C(=O)C2=O)cc1` was 22.2%; that for `COc1ccc(C(=O)Oc2c(CN3CCOCC3)cc(Cl)c3cccnc23)cc1` was 22.5%. Consider `COc1ccc(C(C(=O)NC2CCCC2)N(Cc2ccccc2)C(=O)c2nsc(Cl)c2Cl)cc1` (stereo unspecified), for which the inhibition is 21.1%.

For the compound `CCC(C)NS(=O)(=O)c1ccc(F)c(C(=O)Nc2c(F)cc(F)cc2Br)c1` (stereo unspecified), the inhibition was -19.4%. Turning to `Oc1c(Cl)cc(Cl)cc1/C=N/c1nccs1`, the inhibition was -2.8%. Take `O=[N+]([O-])c1cc(CN2CCCC2)c2cccnc2c1O`: the inhibition was 44.4%.

Turning to `CCNC(=O)Nc1ccccc1C(=O)OC`, the inhibition was -5.5%. Take `O=C(CCN1CCN(c2ccccc2F)CC1)Nc1ccccc1F`: the inhibition was -3.7%. Turning to `CSc1ccccc1NC(=O)COc1ccc(Cl)cc1`, the inhibition is 3.4%. Regarding `O=C(NCc1ccccc1)C1=C[C@H](c2ccc(Br)cc2)C[C@H](OCc2ccc(CO)cc2)O1`, the inhibition was 37.7%.

Turning to `O=c1n(-c2ccc(Br)cc2)cnn1-c1ncccc1[N+](=O)[O-]`, the inhibition is -0.4%. As to `Cc1ccc(NC(=O)c2ccco2)c(NC(=O)C2CCCO2)c1` (stereo unspecified), the inhibition was 11.8%.

With `CN(Cc1nccn1C)C(=O)CC1C(=O)NCCN1CC(c1ccccc1)c1ccccc1` (stereo unspecified), the inhibition was 25.1%. In the case of `COc1ccc(CNC(=O)C(OC(=O)c2nsc(Cl)c2Cl)C(C)C)cc1` (stereo unspecified), the inhibition is 14.4%.

In the case of `CC1CCC(C(C)C)C(OC(=O)COC(=O)c2ccc(N)cc2)C1` (stereo unspecified), the inhibition was 16.2%. Turning to `c1cncc(-c2nn[nH]n2)c1`, the inhibition is -12.1%. Regarding `O=c1cc(CCl)nc2sc3ccccc3n12`, the inhibition was -13.1%. `O=C(CNc1ccc(Br)cc1)NNC1=NCCC1`: the inhibition was -3.4%. Turning to `O=C(Cc1ccccc1)NCC(=O)N1CCCCC1`, the inhibition was -8%. As for `N/C(=N\OS(=O)(=O)c1ccccc1)c1ccncc1`, the inhibition was -14.4%. `COC(=O)c1ccncc1N`: the inhibition was 8.9%.

In the case of `O=c1c2ccccc2sn1-c1cc(S(=O)(=O)N2CCOCC2)ccc1N1CCOCC1`, the inhibition is 96.3% (active). The value for `NS(=O)(=O)c1ccc(CCNC(=O)COC(=O)/C=C/c2ccc(Cl)cc2)cc1` was 0.2%; that for `Cc1cc(C)nc(N2N=C(C(C)(C)C)CC2=O)n1` was -15%. In the case of `CC(CC(C)C(=O)Nc1ccccc1C(C)(C)C)C(=O)O` (stereo unspecified), the inhibition is -12.3%. `CC1(C)CC(=O)C(N=Nc2cc(Cl)c(Cl)c(Cl)c2)=C(O)C1`: the inhibition is -3.4%.

With `O=C1CN2NC(=S)N(c3ccccc3)C2=CN1c1ccc(Cl)cc1`, the inhibition was -1.1%.

As for `CC1CCN(S(=O)(=O)Cc2ccccc2Cl)CC1`, the inhibition is 56.9% (active). The value for `C/C(=C\C(=S)Nc1ccccc1)Nc1cccc2ccccc12` was 60.8% (active); that for `COc1ccc(C(c2sc3nc(C)nn3c2O)N2CCCCC2)cc1` (stereo unspecified) was 4.3%; that for `CN(C)c1cccc2c1C(=O)c1ccccc1C2=O` was 55.7% (active). Regarding `COc1cccc(C2=NOC(C(=O)NC(C)C)C2)c1` (stereo unspecified), the inhibition was 3.6%. To `COc1ccc(C2=NOC(C(=O)NC3CCCCC3)C2)cc1OC` (stereo unspecified) belongs 11.9%; to `Cc1nc(NC(=O)CSc2nnnn2Cc2ccccc2)sc1C`, 5.5%; to `COc1cc(NCCCCCCCN)c2ncccc2c1`, 50.3% (active). As for `O=C1C2C3C=CC(C3)C2C(=O)N1/N=C/c1ccc(-c2ccccc2[N+](=O)[O-])o1` (stereo unspecified), the inhibition was 51.5% (active). As to `O=C(NC(Cc1c[nH]c2ccccc12)C(=O)NCCCN1CCOCC1)c1cccs1` (stereo unspecified), the inhibition is 11.4%. The value for `Cc1[nH][nH]c(=O)c1C(c1c(C)[nH][nH]c1=O)c1cn(Cc2ccc(F)cc2)c2ccccc12` was 57.2% (active); that for `NC(=O)C1=C[C@H](c2ccc(C(F)(F)F)cc2)C[C@H](OCc2ccc(CO)cc2)O1` was 43.9%.

Consider `CCC(CC)c1nnc(NC(=O)c2ccco2)s1`, for which the inhibition is 8.5%. Consider `O=C(CCN1C(=O)C2C3C=CC(C4CC34)C2C1=O)Oc1ccccc1` (stereo unspecified), for which the inhibition was -3.5%. Consider `O=C(NO)c1cc(OCC(F)(F)F)ccc1OCC(F)(F)F`, for which the inhibition is -2.8%. Take `COc1ccccc1OCc1ccc(C(=O)OCC2CCCO2)o1` (stereo unspecified): the inhibition was -2%. To `O=C(O)COc1ccccc1C(Nc1cccnc1)c1cc(Cl)c2cccnc2c1O` (stereo unspecified) belongs 32%. For `CCOC(=O)c1c(C)oc2ccc(O)c(CN3CCCCC3)c12`, the inhibition was 6.2%. In the case of `Cc1ccc2[nH]c(=O)c(-c3nc4ccccn4c3NCc3ccco3)cc2c1`, the inhibition was -4.9%.

Regarding `Cc1ccc2nc(C)c(C)nc2c1N`, the inhibition is 23.4%.

`Cc1ccc(O)c(N=Cc2cccs2)c1`: the inhibition is 65.7% (active). The value for `Cc1ccc(NC(=S)Nc2ccc3cn[nH]c3c2)cc1C` was 15.4%; that for `Cc1ccc(S(=O)(=O)Nc2nc3ccc(S(=O)(=O)N4CCCC4)cc3s2)cc1` was -22.6%.

`COC(=O)C1=C(C)NC(C)=C(C(=O)OC)C1c1ccc(-c2cc(Cl)ccc2Cl)o1`: the inhibition was -1.9%. Turning to `COc1cccc(C2CC(c3ccc(C(C)C)cc3)n3nc(N)nc3N2)c1` (stereo unspecified), the inhibition was 11.2%. For `CCOc1ccccc1NC(=O)Cn1nnc(-c2ccc(OCC)c(OCC)c2)n1`, the inhibition was -1.1%. As to `CC(C)(C)C1=CC(=Nc2ccccc2N)C=C(C(C)(C)C)C1=O`, the inhibition is -7.5%.

Take `COc1cccc(CNC(=O)c2nnn(-c3ccc(OC(F)(F)F)cc3)c2N)c1`: the inhibition was -5.4%. Turning to `CCOc1cc(C(c2c(C)[nH][nH]c2=O)c2c(C)[nH][nH]c2=O)ccc1O`, the inhibition is 49.7%. For `CC(C)(C)c1nn(-c2ccccc2)c2nc(Cl)c(C=O)cc12`, the inhibition is -0.4%. With `CN1C(=O)CC(N2CCC(C(N)=O)CC2)C1=O` (stereo unspecified), the inhibition is -4%. As for `COc1ccccc1/C=C/C1=NC(=C\C=C/c2ccccc2)/C(=O)O1`, the inhibition was 0.5%. As to `O=C(Cn1cc(C(F)(F)F)cc(Cl)c1=O)Nc1cc(Cl)cc(Cl)c1`, the inhibition is 13.7%. The value for `O=C(Sc1cccc2cccnc12)c1ccc(F)cc1` was 11.3%; that for `N#CC1=C(N)N(c2ccccc2)C2=C(C(=O)CCC2)C1c1ccsc1` (stereo unspecified) was 27.6%. The value for `O=C(CCN1C(=O)/C(=C/C=C/c2ccccc2)SC1=S)Nc1cccnc1` was 1.5%; that for `COc1ccc(Cn2cc(C(=O)c3ccccc3)c(=O)c3cc(OC)ccc32)cc1` was 15.1%; that for `CCCCNC(=O)c1onc(CSc2ccccc2F)c1C(=O)O` was -0.1%. Regarding `O=C(COc1cccc2cccnc12)NCc1cccs1`, the inhibition is 37.7%. Turning to `NC(=O)NC(=O)CC1S/C(=N/N=C2\CSC(=O)N2)NC1=O` (stereo unspecified), the inhibition is 50.5% (active). The value for `CCOC(=O)C1(Cc2ccccc2C)CCCN(Cc2cn(C)nc2C)C1` (stereo unspecified) was 12.5%; that for `COc1ccc(C(=S)Nc2ccc(C)cc2)cc1` was 3.8%; that for `Oc1ccc(/C=N/Nc2cc(N3CCCC3)nc(N3CCCC3)n2)cc1` was 58.7% (active). Turning to `Cc1cccc(CCN(CC(=O)NC2CCCCC2)C(=O)c2csnn2)c1`, the inhibition was -6%. For the compound `NC(=O)C1=C[C@@H](c2csc3ccccc23)C[C@@H](OCCCCO)O1`, the inhibition was 59.2% (active).

As to `CCOc1cc(NC(=O)CCl)c(OCC)cc1NC(C)=O`, the inhibition was 20.4%. `CCOC(=O)c1c(NC(=O)c2c(C(=O)O)cccc2[N+](=O)[O-])sc(C)c1C`: the inhibition is 8.7%. The value for `N#Cc1c(Nc2cccc(F)c2)sc2c(O)cc(=O)[nH]c12` was 55.8% (active); that for `COc1ccccc1-n1c(=O)c(C#N)c(-c2ccc([N+](=O)[O-])cc2)c2cc(C(=O)c3cc(F)ccc3O)cnc21` was 14.2%; that for `CCOC(=O)c1cc(CC)sc1/N=C/C1=C(O)CC(C)(C)CC1=O` was 7.3%.

For `CCc1nc2ccccc2c(C(=O)Oc2cccc3cccnc23)c1C`, the inhibition is 7.3%.

Turning to `CCCCn1c(N)c(S(=O)(=O)c2ccc(C)cc2)c2nc3ccccc3nc21`, the inhibition was 20.2%. As to `COC(=O)C1=C(C)N(CCc2ccc(OC)c(OC)c2)C(=O)/C1=C\N(C)C`, the inhibition was -13.2%. As for `COc1ccc(-c2c(C)nn3c(N4CCC(C(=O)NCCN(C)C)CC4)cc(C)nc23)cc1OC`, the inhibition was 5.7%. As for `Cc1c(Nc2cc(N3CCOCC3)c3nonc3c2[N+](=O)[O-])c(=O)n(-c2ccccc2)n1C`, the inhibition is 27.1%. To `CCn1ncc(NC(=S)Nc2ccc3c(c2)OCO3)c1C(N)=O` belongs 57.3% (active); to `Cn1c(SCC(=O)c2ccc3c(c2)OCO3)nnc1C1COc2ccccc2O1` (stereo unspecified), 1.3%. Regarding `CCCC(=O)OCCNc1cc(Sc2nc3ccccc3[nH]2)c2nonc2c1[N+](=O)[O-]`, the inhibition was 33%. Take `O=[N+]([O-])c1ccccc1S(=O)(=O)N1CCN(Cc2cc3c(cc2O)OCO3)CC1`: the inhibition was 59.2% (active). In the case of `COc1ccc(N2CC(NC(=O)Nc3ccccc3)CC2=O)cc1` (stereo unspecified), the inhibition is -16.3%.

One may read the inhibition as the change of the read-out against control, counted positive when it falls.
